These results are taken from PubChem BioAssay (NCATS).

Assay [1] addresses Cytochrome P450 2D6 (Homo sapiens) (UniProt P10635). The assay can be described thus: Cytochrome P450 family 2 subfamily D member 6 (CYP2D6) small molecule antagonists: luciferase biochemical (cell-free) qHTS assay (AID 1645840; active = well fitted curve in the direction sought with a large enough effect in the repeat runs; an effect the other way counts as inactive or inconclusive; note: nearly all actives have a fitted effect of over 55% in size). The gist of the method:
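P450-Glo luminescent screen: recombinant CYP2D6 enzyme–proluciferin substrate mix preincubated with compound 10 min at room temperature, then NADPH regeneration added for 1 h at room temperature. Detection reagent added for 20 min; luciferin light read as relative luminescence units.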
For orientation: qHTS replaces the single test concentration by a dilution series.

Assay [2] is described as follows: Primary qHTS for inhibitors of nuclear receptor binding SET domain protein 2 (NSD2) in an isogenic RCH-ACV NSD2 p.E1099K mutant (9B) (AID 1645876). Note: nearly all actives have a fitted effect of over 70% in size.
A short description of assay [3]: Primary qHTS for inhibitors of nuclear receptor binding SET domain protein 2 (NSD2) in an RCH-ACV wild type WT cells (2C) (AID 1645877). Note: nearly all actives have a fitted effect of over 70% in size.
The target in assay [4] is Cytochrome P450 2C9 (Homo sapiens) (UniProt P11712). The assay can be described thus: Cytochrome P450 family 2 subfamily C member 9 (CYP2C9) small molecule antagonists: luciferase biochemical (cell-free) qHTS assay (AID 1645842; active = well fitted curve in the direction sought with a large enough effect in the repeat runs; an effect the other way counts as inactive or inconclusive; note: nearly all actives have a fitted effect of over 55% in size). The gist of the method: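 Luminescence, after 20 min with luciferin detection reagent, reflected CYP2C9 turnover during a 1 h NADPH-driven reaction at 37C. Enzyme-substrate mix contained 0.4% bovine serum albumin and was preincubated with compound 10 min at room temperature.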
Cytochrome P450 2C9 (Homo sapiens), sequence (P11712 whole entry, looked up): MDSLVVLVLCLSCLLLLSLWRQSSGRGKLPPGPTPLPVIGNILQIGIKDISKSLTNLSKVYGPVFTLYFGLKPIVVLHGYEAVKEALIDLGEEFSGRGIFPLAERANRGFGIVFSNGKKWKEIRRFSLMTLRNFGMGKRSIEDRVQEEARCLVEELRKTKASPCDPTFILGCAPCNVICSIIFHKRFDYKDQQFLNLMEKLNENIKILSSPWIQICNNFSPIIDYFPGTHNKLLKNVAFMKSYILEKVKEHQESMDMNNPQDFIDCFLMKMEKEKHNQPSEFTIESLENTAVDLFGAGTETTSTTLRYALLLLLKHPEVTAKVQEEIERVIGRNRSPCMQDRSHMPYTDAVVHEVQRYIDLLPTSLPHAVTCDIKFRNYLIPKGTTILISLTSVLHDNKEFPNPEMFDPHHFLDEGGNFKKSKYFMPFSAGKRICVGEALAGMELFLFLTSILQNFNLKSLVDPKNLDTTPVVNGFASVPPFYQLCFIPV

Where “and” joins values, the source holds several entries; their conditions need not be identical. Equal entries are not always repeated. Records with an inconclusive call do not appear. Calls of active or inactive are those of the source. Unless noted, calls come from the whole dose curve; as a rule, active = well fitted curve in the direction sought with a large enough effect; inconclusive = small, poorly fitted or top-dose-only effect, or another doubt; inactive = no such curve, though single readings can be large; an effect the other way counts as inactive or inconclusive.
Potency is the fitted concentration of half-maximal effect.

Cytochrome P450 2D6 (Homo sapiens), sequence (P10635 whole entry, looked up): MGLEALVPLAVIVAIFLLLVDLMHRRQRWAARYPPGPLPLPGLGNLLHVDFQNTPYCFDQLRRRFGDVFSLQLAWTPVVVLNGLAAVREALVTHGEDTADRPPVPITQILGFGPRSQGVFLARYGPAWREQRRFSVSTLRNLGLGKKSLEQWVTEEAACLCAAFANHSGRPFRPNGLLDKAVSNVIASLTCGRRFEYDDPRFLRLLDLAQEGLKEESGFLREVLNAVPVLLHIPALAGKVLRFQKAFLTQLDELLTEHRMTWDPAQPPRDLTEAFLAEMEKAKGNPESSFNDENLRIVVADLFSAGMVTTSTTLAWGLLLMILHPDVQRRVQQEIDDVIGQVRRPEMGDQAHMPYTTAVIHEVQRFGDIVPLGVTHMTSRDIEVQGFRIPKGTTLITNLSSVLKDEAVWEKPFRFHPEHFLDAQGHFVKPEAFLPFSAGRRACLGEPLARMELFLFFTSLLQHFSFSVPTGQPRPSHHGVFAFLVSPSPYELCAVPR

Take `CC(C)c1ccc(CC(=O)N2CCC[C@@H](c3cccc(OC(C)(C)C(=O)O)c3)C2)cc1`: the Potency entry in assay [1], in assay [2] and in assay [3] was “inactive” throughout.
Regarding `CN(C)c1cccc(-c2c3c(=O)n(-c4ccccc4Cl)[nH]c3cc(=O)n2C)c1`, the Potency result in assay [1], in assay [2] and in assay [3] was “inactive” throughout. Further, in assay [4], the Potency was 5.35 µM (active).
`O=c1ccn([C@@H]2O[C@H](CO)[C@@H](O)[C@H]2O)c(=O)[nH]1`: the Potency entry in assay [1], in assay [4], in assay [2] and in assay [3] was “inactive” in each case.
In the case of `CCOC(=O)c1c(C)nn(-c2cccc([N+](=O)[O-])c2)c1C`, the figures for the Potency in assay [1] and in assay [4] were 8.49 µM (active) and 1.07 µM (active), respectively. The Potency entry in assay [2] and in assay [3] was “inactive” each time.
On to `CCS(=O)(=O)N1CCC([C@@H](C)n2c(C)c(C(=O)NCc3c(OC)cc(C)[nH]c3=O)c3ccccc32)CC1`, for which the Potency entry in assay [1], in assay [2] and in assay [3] was “inactive” throughout.
In the case of `COc1cc(NC(=O)c2ccccn2)ccc1Cl`, the Potency in assay [1] and in assay [4] was 23.9 µM (active) each time. For the same molecule, the Potency entry in assay [2] and in assay [3] was “inactive” throughout.
Regarding `Nc1nc(CC(=O)Nc2ccc(CCNCC(O)c3ccccc3)cc2)cs1` (centres undefined), in assay [1], the Potency is 0.477 µM (active). Also, the Potency result in assay [2] and in assay [3] was “inactive” throughout.
For the molecule `COC(=O)[C@H](CC1C=NC=N1)NCC12CC3CC(CC(C3)C1)C2` (some centres undefined), the Potency entry in assay [1], in assay [4], in assay [2] and in assay [3] was “inactive” each time.
`Cc1nn(C)c(COc2ccc(N3CCN(S(=O)(=O)N(C)C)CC3)cc2)c1-c1cccc2c(CCCOc3cccc4ccccc34)c(C(=O)O)n(CCN3CCOCC3)c12`: the Potency result in assay [1], in assay [2] and in assay [3] was “inactive” throughout. In addition, the Potency in assay [4] was 13.5 µM (active).
With `COc1cc(N2CCC(N(C)C)CC2)ccc1Nc1ncc(Cl)c(Nc2ccccc2P(C)(C)=O)n1`, the Potency result in assay [1] was “inactive”. For the same molecule, the Potency in assay [2] is 2.3 µM (active) and 2.63 µM (active); in assay [3], 3.25 µM (active) and 3.32 µM (active).
Consider `Cc1nc2c(-c3cnc(N)nc3)nc(N3CCOCC3)nc2n1C(C)C`, for which the Potency result in assay [1] was “inactive”. Moreover, the Potency in assay [4] is 12 µM (active); in assay [2], 72.8 nM (active) and 132 nM (active); in assay [3], 72.8 nM (active) and 132 nM (active).
Regarding `CC(=O)NCCCCn1c2c(c3ccccc31)C(=O)NCC2`, the Potency result in assay [1], in assay [4], in assay [2] and in assay [3] was “inactive” each time.
In the case of `O=C(c1ccccn1)c1cnn2c(-c3ccncc3)ccnc12`, the Potency in assay [1] was 13.5 µM (active); in assay [4] it was 12 µM (active). Also, the Potency result in assay [2] and in assay [3] was “inactive” in each case.
With `Cc1nnc(C(C)C)n1C1CC2CCC(C1)N2CC[C@H](NC(=O)C1CCC(F)(F)CC1)c1ccccc1` (some centres undefined), the Potency entry in assay [4], in assay [2] and in assay [3] was “inactive” in each case.
With `CC(C)C(=O)c1cn(CC(=O)COc2ccc(Oc3ccccc3)cc2)c2ccc(C(=O)O)cc12`, the Potency result in assay [4], in assay [2] and in assay [3] was “inactive” each time.
